Measurements published in PubChem BioAssay (NCATS).
Several values for one entry are separate records, joined by “and”; a condition that tells them apart may be missing. Identical values can stand only once. Records with an inconclusive call do not appear. Activity calls are given as the source filed them. Unless noted, the call rests on the fitted dose curve.

How the values were obtained:
[1] = Inducers of the Endoplasmic Reticulum Stress Response (ERSR) in human glioma: Validation (AID 504836; active means well fitted curve in the direction sought with a large enough effect; an effect the other way counts as inactive or inconclusive; further: 0% is about no effect)
Procedure, shortened: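 Stably transfected U87-MG glioma cells carrying a GRP78-based luciferase sensor; 16 h compound incubation. Luminescence end-point read 10 min after Bright-Glo addition at room temperature.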

[2] = qHTS for Inhibitors of the Functional Ribonucleoprotein Complex (vRNP) of Lassa (LASV) Arenavirus: LASV Primary Screen - GLuc reporter signal (AID 1347082; calls by dose curve; tested in HEK293 reporter line; further: nearly all actives have a fitted effect of over 60% in size; further: potency means the concentration at half of the fitted maximal effect; on activity change, negative = inhibition: on the % scale 0 is the no-effect control and ±100 the full control effect)
[3] = qHTS for Inhibitors of the Functional Ribonucleoprotein Complex (vRNP) of Lassa (LASV) Arenavirus: Viability assay - alamar blue signal for LASV Primary Screen (AID 1347083; calls by dose curve; tested in HEK293 reporter line; further: nearly all actives have a fitted effect of over 80% in size; further: potency means the concentration at half of the fitted maximal effect)
[4] = qHTS for Inhibitors of the Functional Ribonucleoprotein Complex (vRNP) of Lymphocytic Choriomeningitis Arenaviruses (LCMV): Viability assay - alamar blue signal for LCMV Primary Screen (AID 1347085; calls by dose curve; tested in HEK293 reporter line; further: nearly all actives have a fitted effect of over 80% in size; further: potency means the concentration at half of the fitted maximal effect)
[5] = target: Nucleoprotein (Lymphocytic choriomeningitis virus (strain Armstrong)) (UniProt P09992); experiment: qHTS for Inhibitors of the Functional Ribonucleoprotein Complex (vRNP) of Lymphocytic Choriomeningitis Arenaviruses (LCMV): LCMV Primary Screen - GLuc reporter signal (AID 1347086); further: nearly all actives have a fitted effect of over 70% in size; further: potency means the concentration at half of the fitted maximal effect; on activity change, negative = inhibition: on the % scale 0 is the no-effect control and ±100 the full control effect
CRL-7250 = normal cell line; experiment: qHTS assay to identify novel small-molecules to repurpose for Merkel cell carcinoma treatment (AID 1296009; active means well fitted curve in the direction sought with a large enough effect; an effect the other way counts as inactive or inconclusive; further: nearly all actives have a fitted effect of over 60% in size); conditions: MCC and control cell lines, CellTiter-Glo viability, 72 h; series mostly up to 92 µM
Procedure, shortened: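 Dose-response viability screen; 72 hr exposure at 37 degree celsius; CellTiter-Glo added, 10 min room temperature, luminescence read; RLUs scaled between no-cell and DMSO wells.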

[6] = qHTS profiling of the MIPE4 collection as inhibitors of Plasmodium falciparum (3D7) proliferation (AID 743344; call rule not given here;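 further: scaled between DMSO vehicle wells and 0.29 µM artemisinin as full inhibition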); conditions: P. falciparum 3D7 in erythrocytes, SYBR Green DNA fluorescence, 72 h; at 28.5 µM (top of the series) unless noted
Procedure, shortened: (§1)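 Parasite DNA was quantified by SYBR Green I fluorescence (ex 485, em 535 nm) after overnight lysis in saponin/Triton buffer at room temperature. Cultures at 0.3% parasitemia and 2.5% hematocrit were first exposed to compound for 72 h at 37 C; signals were normalised to artemisinin (0.29 uM) and vehicle wells.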

[7] = qHTS profiling of the MIPE4 collection as inhibitors of Plasmodium falciparum (HB3) proliferation (AID 743347; call rule not given here;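 further: plate controls were DMSO vehicle wells for no effect and artemisinin wells for full effect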); conditions: P. falciparum HB3 in erythrocytes, SYBR Green DNA, 72 h; at 28.5 µM (top of the series) unless noted
Procedure, shortened: as §1

[8] = Cytotoxicity counterscreen for inhibitors of SARS-CoV-2 cell entry (AID 1645845); further: nearly all actives have a fitted effect of over 50% in size
Procedure, shortened: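 Counterscreen run in the same HEK293-ACE2 line as the pseudotyped-particle entry assay, without particles. Viability after 48 h at 37 C was read as ATP luminescence, scaled between cell-containing and cell-free wells.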

[9] = Primary qHTS to identify inhibitors of SARS-CoV-2 cell entry (AID 1645846); conditions: activity change, negative = inhibition: at 57.1 µM (top of the series) unless noted; further: nearly all actives have a fitted effect of over 45% in size; further: potency means the concentration at half of the fitted maximal effect
Procedure, shortened: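 Data are normalized to wells receiving SARS-CoV-2-S pseudoparticles and those given bald particles. Entry signal was luciferase luminescence in stable hACE2 Expi293F cells, 48 hr post-infection, after 1 hr compound pretreatment.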

[10] = target: Alpha-galactosidase (Coffea arabica) (UniProt Q42656); experiment: Counterscreen for Glucocerebrosidase Inhibitors: qHTS Assay for Coffee Bean alpha-Galactosidase at pH 4.5 (AID 957; active means well fitted curve in the direction sought with a large enough effect; an effect the other way counts as inactive or inconclusive;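 further: plate controls were enzyme alone for no effect and no enzyme for full effect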)
Procedure, shortened: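 Enzyme is added first (2 nM final), then compounds titrated from 0.7 nM to 77 uM, then 80 uM 4-methylumbelliferyl alpha-D-galactopyranoside; after 20 min at room temperature a pH 10 NaOH/glycine stop precedes fluorescence reading at 365/440 nm.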

[11] = target: Alpha-galactosidase (Coffea arabica) (UniProt Q42656); experiment: Counterscreen for Glucocerebrosidase Inhibitors: qHTS Assay for Coffee Bean alpha-Galactosidase at pH 5.9 (AID 998; active means well fitted curve in the direction sought with a large enough effect; an effect the other way counts as inactive or inconclusive;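 further: plate controls were uninhibited enzyme for no effect and no-enzyme basal signal for full effect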)
Procedure, shortened: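 Enzyme 2 nM + cpd (0.7 nM–77 uM titration) + 4-MU-alpha-Gal 80 uM, pH 5.9 citrate/Tween-20, RT 20 min, NaOH/glycine stop pH 10, fluor 365/440. Normalized to no-enzyme and full-activity controls; Hill-fit AC50.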

[12] = Validation screen for inhibitors of Lassa infection (AID 463096); further: on the % scale 0 is the no-effect control and ±100 the full control effect
[13] = qHTS profiling of the MIPE4 collection as inhibitors of Plasmodium falciparum (DD2) proliferation (AID 743345; call rule not given here); conditions: P. falciparum Dd2 in erythrocytes, SYBR Green DNA, 72 h; at 28.5 µM (top of the series) unless noted
Procedure, shortened: as §1

[14] = target: Nuclear receptor subfamily 1 group I member 3 (Homo sapiens) (UniProt Q14994); experiment: Primary qHTS for antagonist of constitutive androstane receptor (CAR) against the NCATS DSHEA and TCM libraries (AID 1794836; active means well fitted curve in the direction sought with a large enough effect; an effect the other way counts as inactive or inconclusive;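 further: HepG2 cells stably expressing hCAR with CYP2B6 luciferase reporter stimulated by CITCO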)
Procedure, shortened: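 HepG2-CYP2B6-hCAR cells, attached 5 h, given compounds plus CITCO agonist […], incubated 24 h at 37 C. Luciferase luminescence read, multiplexed with CellTiter-Fluor viability (Ex/Em 405/540 nm).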

[15] = Confirmatory qHTS for VERO E6 Cytotoxicity Assay: Counterscreen for SARS-CoV-2 CPE Assay (AID 1508605); further: on the % scale 0 is the no-effect control and ±100 the full control effect; nearly all actives have a fitted effect of over 60% in size
[16] = Confirmatory qHTS for activators (rescue) of SARS-CoV-2 Cytopathic Effect (CPE) (AID 1508606); further: potency means the concentration at half of the fitted maximal effect; nearly all actives have a fitted effect of over 70% in size
[17] = target: Bile acid receptor (Homo sapiens) (UniProt Q96RI1); experiment: qHTS assay for small molecule agonists of farnesoid X receptor signaling (AID 588527); conditions: HEK293T FXR-UAS-bla, beta-lactamase ratio, 16 h; activation: stronger effect = higher value;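 further: 0% = vehicle basal and 100% = reference agonist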
Procedure, shortened: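 Quantitative HTS used FXR-UAS-bla HEK293T cells with 16 h compound incubation at 37 C. EC50 values came from concentration-response curves normalized to chenodeoxycholic acid.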

[18] = Confirmatory qHTS to identify inhibitors of SARS-CoV-2 cell entry (AID 1645844); further: potency means the concentration at half of the fitted maximal effect; nearly all actives have a fitted effect of over 45% in size
Procedure, shortened: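 HEK293-ACE2, overnight seeding; cpd 1 h, 37C/5% CO2; + SARS-CoV-2-S MLV PP (Wuhan-Hu-1, ΔC19); 48 h; Bright-Glo luminescence. Data normalised to S PP and bald PP wells.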

[19] = VSVG counterscreen qHTS to identify inhibitors of SARS-CoV-2 cell entry (AID 1645847); further: potency means the concentration at half of the fitted maximal effect; nearly all actives have a fitted effect of over 65% in size
Procedure, shortened: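 Counterscreen using VSV-G (not spike) pseudotyped MLV particles on ACE2-expressing Expi293F cells after 1 h compound preincubation; infection ran 48 h at 37 °C. Data normalized to VSV-G PP and bald-PP wells.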

Chain of Nucleoprotein (Lymphocytic choriomeningitis virus (strain Armstrong)) (P09992 whole entry, looked up): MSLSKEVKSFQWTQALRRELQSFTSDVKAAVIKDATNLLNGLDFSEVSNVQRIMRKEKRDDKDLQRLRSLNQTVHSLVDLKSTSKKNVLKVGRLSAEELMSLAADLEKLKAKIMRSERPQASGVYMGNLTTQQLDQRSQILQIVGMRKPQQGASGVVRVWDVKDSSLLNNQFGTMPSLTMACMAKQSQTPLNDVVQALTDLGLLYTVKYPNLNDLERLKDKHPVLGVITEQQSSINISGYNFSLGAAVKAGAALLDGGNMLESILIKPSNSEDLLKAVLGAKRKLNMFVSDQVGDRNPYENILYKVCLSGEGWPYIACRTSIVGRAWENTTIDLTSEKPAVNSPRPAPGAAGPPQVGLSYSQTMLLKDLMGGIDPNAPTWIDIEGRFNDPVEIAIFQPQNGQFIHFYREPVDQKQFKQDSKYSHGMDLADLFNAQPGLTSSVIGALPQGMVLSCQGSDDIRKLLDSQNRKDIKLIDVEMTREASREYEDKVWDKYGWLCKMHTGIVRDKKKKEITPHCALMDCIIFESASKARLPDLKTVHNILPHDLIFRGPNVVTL
Chain of Alpha-galactosidase (Coffea arabica) (Q42656 whole entry, looked up): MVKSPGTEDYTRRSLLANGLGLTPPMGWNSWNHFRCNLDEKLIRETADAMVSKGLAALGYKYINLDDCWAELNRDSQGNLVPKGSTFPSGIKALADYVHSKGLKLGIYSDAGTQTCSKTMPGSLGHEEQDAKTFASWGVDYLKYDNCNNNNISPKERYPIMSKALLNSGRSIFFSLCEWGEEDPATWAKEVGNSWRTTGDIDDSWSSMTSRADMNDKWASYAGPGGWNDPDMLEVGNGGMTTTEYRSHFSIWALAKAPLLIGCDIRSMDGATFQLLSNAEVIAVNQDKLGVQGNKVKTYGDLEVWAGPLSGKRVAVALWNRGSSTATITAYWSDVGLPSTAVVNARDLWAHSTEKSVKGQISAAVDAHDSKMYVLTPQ
Chain of Bile acid receptor (Homo sapiens) (Q96RI1 whole entry, looked up): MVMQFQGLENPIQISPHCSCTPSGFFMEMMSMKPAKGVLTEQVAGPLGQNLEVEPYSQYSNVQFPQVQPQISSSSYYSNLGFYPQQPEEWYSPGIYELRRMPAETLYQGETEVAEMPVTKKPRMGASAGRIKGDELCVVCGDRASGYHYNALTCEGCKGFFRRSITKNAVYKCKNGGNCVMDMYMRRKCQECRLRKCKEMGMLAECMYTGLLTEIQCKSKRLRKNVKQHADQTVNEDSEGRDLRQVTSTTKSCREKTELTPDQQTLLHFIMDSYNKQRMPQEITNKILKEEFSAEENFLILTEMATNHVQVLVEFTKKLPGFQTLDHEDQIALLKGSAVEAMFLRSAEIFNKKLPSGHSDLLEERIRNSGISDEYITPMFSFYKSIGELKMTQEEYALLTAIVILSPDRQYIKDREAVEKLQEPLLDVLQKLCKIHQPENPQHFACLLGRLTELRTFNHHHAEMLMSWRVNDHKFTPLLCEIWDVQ
Chain of Nuclear receptor subfamily 1 group I member 3 (Homo sapiens) (Q14994 whole entry, looked up): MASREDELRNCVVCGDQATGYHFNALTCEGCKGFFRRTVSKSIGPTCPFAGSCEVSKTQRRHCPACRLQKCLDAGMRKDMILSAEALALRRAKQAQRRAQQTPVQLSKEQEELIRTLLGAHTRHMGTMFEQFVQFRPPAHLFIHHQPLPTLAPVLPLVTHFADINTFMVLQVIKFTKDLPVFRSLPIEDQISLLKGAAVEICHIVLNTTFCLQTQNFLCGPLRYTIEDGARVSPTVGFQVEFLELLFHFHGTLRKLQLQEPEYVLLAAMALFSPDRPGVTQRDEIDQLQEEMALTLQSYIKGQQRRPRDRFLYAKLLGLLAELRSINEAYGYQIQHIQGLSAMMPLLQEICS

COc1ccc2cc([S+]([O-])Cc3ncc(C)c(OC)c3C)nc2c1
inactive: outcome [1] | Potency [2] | Potency [3] | Potency [4] | Potency [5] | Potency (CRL-7250)

c1coc(CNc2ncnc3nc[nH]c23)c1
71.1%: parasite growth, % of DMSO control [6]
inactive: Potency [2] | Potency [3] | Potency [4] | Potency [5] | Potency [8] | Potency (CRL-7250)
65.3%: growth, % of control [7]
0.628%: activity change, negative = inhibition [9]

COc1ccccc1N1CCN(CCN(C(=O)C2CCCCC2)c2ccccn2)CC1
inactive: outcome [10] | outcome [11] | Potency [12] | outcome [1] | Potency [2] | Potency [3] | Potency [4] | Potency [5] | Potency (CRL-7250)

CC(C)N(CC[C@H](c1ccccc1)c1cc(CO)ccc1O)C(C)C
81.5%: parasite growth, % of DMSO control [6]
83.7%: parasite growth remaining, % of DMSO control (lower = more inhibition) [13]
inactive: Potency [2] | Potency [3] | Potency [4] | Potency [5] | Potency (CRL-7250)

CC1=C(C(=O)Nc2cc3cn[nH]c3cc2F)C(c2ccc(C(F)(F)F)cc2)CC(=O)N1 (stereo unspecified)
inactive: Potency [2] | Potency [3] | Potency [4] | Potency [5] | Potency (CRL-7250)
-23.5%: activity change, negative = inhibition [9]

COc1cc(O)c2c(c1)C(=O)c1cc(C)cc(O)c1C2=O
inactive: Potency [2] | Potency [3] | Potency [4] | Potency [5] | Potency [14] | Potency (CRL-7250)

OC1CCC(Nc2ncc3nc(Nc4c(F)cc(F)cc4F)n([C@@H]4CCOC4)c3n2)CC1 (stereo partly specified)
inactive: Potency [2] | Potency [8] | Potency [9] | Potency (CRL-7250)
active: Potency [3] 24.3 µM | Potency [4] 21.7 µM

COc1ccc(-c2cc(=O)c3c(O)cc(O)cc3o2)cc1O
inactive: Potency [9] | Potency (CRL-7250)
active: Potency [2] 24.3 µM | Potency [5] 24.3 µM

CN(C)C(=O)[C@H](O)[C@H](Cc1ccccc1)NC(=O)c1cc2cc(Cl)ccc2[nH]1
-8.95%: activity change, negative = inhibition [9]
inactive: Potency [2] | Potency [4] | Potency [5] | Potency [8] | Potency (CRL-7250)

COc1cccc([C@@H](C)NCCCc2ccccc2Cl)c1
inactive: Potency [2] | Potency [3] | Potency [5] | Potency [15] | Potency [8] | Potency (CRL-7250)
active: Potency [16] 10 µM | Potency [9] 22.4 µM

C[C@](Cc1c[nH]c2ccccc12)(NC(=O)OC1C2CC3CC(C2)CC1C3)C(=O)NC[C@H](NC(=O)CCC(=O)O)c1ccccc1 (stereo partly specified)
inactive: Potency [2] | Potency [5] | Potency [8] | Potency [9] | Potency (CRL-7250)

Cc1ccc2c(c1)c1c(n2CCc2ccc(C)nc2)CCN(C)C1
inactive: Potency [2] | Potency [5] | Potency (CRL-7250)

CC(C)(OCc1nn(Cc2ccccc2)c2ccccc12)C(=O)O
inactive: Potency [2] | Potency [8] | Potency [9] | Potency (CRL-7250)

O=c1c(O)c(-c2ccc(O)cc2)oc2cc(O)cc(O)c12
inactive: activation [17] 0.454% and 2.54% | Potency [2] | Potency [3] | Potency [5] | Potency [8] | Potency [9] | Potency (CRL-7250)

Nc1ncnc2c1c(-c1cccc(OCc3ccccc3)c1)cn2C1CC(CN2CCC2)C1 (stereo unspecified)
inactive: Potency [2] | Potency [3] | Potency [5] | Potency [8] | Potency (CRL-7250)

NC1=N[C@@]2(c3cc(NC(=O)c4ccc(F)cn4)ccc3F)COC[C@@H]2CS1
inactive: Potency (CRL-7250)
active: Potency [3] 17.2 µM | Potency [4] 19.3 µM

CS(=O)(=O)c1ccc(-c2cnc(N)c(C(=O)Nc3ccccc3)n2)cc1
inactive: Potency [2] | Potency [5] | Potency [8] | Potency (CRL-7250)

CC[C@H](NC(=O)[C@H](C)NC)C(=O)N1C[C@@H](O)C[C@H]1Cc1c(-c2[nH]c3cc(F)ccc3c2C[C@H]2C[C@H](O)CN2C(=O)[C@H](CC)NC(=O)[C@H](C)NC)[nH]c2cc(F)ccc12
inactive: Potency (CRL-7250)
active: Potency [3] 6.85 µM | Potency [4] 3.85 µM | Potency [5] 7.69 µM

O=C(O)c1ccc(Nc2ncc3c(n2)-c2ccc(Cl)cc2C(c2c(F)cccc2F)=NC3)cc1
inactive: Potency [2] | Potency [5] | Potency [8] | Potency (CRL-7250)
active: Potency [3] 10.9 µM | Potency [18] 0.242 µM | Potency [19] 1.08 µM

CC=CCC(C)C(O)C1C(=O)NC(CC)C(=O)N(C)CC(=O)N(C)C(CC(C)C)C(=O)NC(C(C)C)C(=O)N(C)C(CC(C)C)C(=O)NC(C)C(=O)NC(C)C(=O)N(C)C(CC(C)C)C(=O)N(C)C(CC(C)C)C(=O)N(C)C(C(C)C)C(=O)N1C (stereo unspecified)
active: Potency [5] 13.7 µM
inactive: Potency [3] | Potency (CRL-7250)

CNC(=O)c1ccc(N2C(=S)N(c3cnc(C#N)c(C(F)(F)F)c3)C(=O)C23CCC3)cc1F
active: Potency [2] 21.7 µM
inactive: Potency [8] | Potency (CRL-7250)
-16.7%: activity change, negative = inhibition [9]
